Active and inactive are the calls of the source. Rule for the calls: active = hit-call score of the fitted dose curve at least 0.9, where 1 is the maximum; inactive = score below 0.9.

Settings in all cases: mRNA level, 48 h; actives raise or lower the signal
Read-out in test [1]: Alkaline Phosphatase, Placental (ALPP) gene, ALPP (gene 250)
As to the kind of experiment: LTEA_HepaRG_ALPP: Life Technologies and Expression Analysis (LTEA) Assay for Alkaline Phosphatase, Placental (ALPP) gene using HepaRG (AID 2283468). The method in brief: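 Using human liver HepaRG cells, chemicals are tested in duplicate over 48 h at half-log concentrations topping at 100 uM; phenobarbital 1 mM serves as induction control. ALPP mRNA change by qRT-PCR, bidirectional fit against vehicle.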

Read-out in test [2]: Bcl-2 (BAD) gene, BAD (gene 572)
Kind of test: LTEA_HepaRG_BAD: Life Technologies and Expression Analysis (LTEA) Assay for Bcl-2 (BAD) gene using HepaRG (AID 2283469). The method in brief:
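BAD transcript change, measured by qRT-PCR against three housekeeping genes and fitted in both directions relative to 0.5% DMSO, after 48 h chemical treatment of human HepaRG liver cells at concentrations up to 100 uM.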

Read-out in test [3]: Bcl-2 (BAX) gene, BAX (gene 581)
As to the kind of experiment: LTEA_HepaRG_BAX: Life Technologies and Expression Analysis (LTEA) Assay for Bcl-2 (BAX) gene using HepaRG (AID 2283470). The method in brief: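 Differentiated HepaRG cells exposed 48 h in serum-free induction medium, eight half-log concentrations from 100 uM, in duplicate, 0.5% DMSO vehicle. BAX mRNA by TaqMan qRT-PCR, normalised to ACTB, GAPDH and POLR2A.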

Read-out in test [4]: adenosine kinase (ADK) gene, ADK (gene 132)
As to the kind of experiment: LTEA_HepaRG_ADK: Life Technologies and Expression Analysis (LTEA) Assay for adenosine kinase (ADK) gene using HepaRG (AID 2283471). The method in brief:
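Read-out is ADK transcript level measured by qRT-PCR and normalised to three housekeeping genes. Cells are human HepaRG, dosed for 48 h at up to 100 uM in 0.5% DMSO. Gain or loss of signal is fitted against DMSO controls.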

Read-out in test [5]: Alpha-fetoprotein (AFP) gene, AFP (gene 174)
As to the kind of experiment: LTEA_HepaRG_AFP: Life Technologies and Expression Analysis (LTEA) Assay for Alpha-fetoprotein (AFP) gene using HepaRG (AID 2283472). An outline of the steps:
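Differentiated human HepaRG cells exposed 48 h in serum-free induction medium, 8-point half-log series from 100 uM in 0.5% DMSO, duplicate. AFP mRNA by qRT-PCR, normalized to ACTB, GAPDH, POLR2A; bidirectional fit vs DMSO.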

Read-out in test [6]: BCL2L11 (gene 10018)
Kind of test: LTEA_HepaRG_BCL2L11: Life Technologies and Expression Analysis (LTEA) Assay for Bcl-2 (BCL2L11) gene using HepaRG (AID 2283473). An outline of the steps: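 Human hepatic HepaRG cultures are treated 48 h with test chemicals (maximum 100 uM, 0.5% DMSO vehicle). Expression of BCL2L11 is measured by qRT-PCR against ACTB, GAPDH and POLR2A, with activity in either direction scored relative to vehicle.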

Read-out in test [7]: Apolipoprotein A-V (APOA5) gene, APOA5 (gene 116519)
As to the kind of experiment: LTEA_HepaRG_APOA5: Life Technologies and Expression Analysis (LTEA) Assay for Apolipoprotein A-V (APOA5) gene using HepaRG (AID 2283474). An outline of the steps:
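Concentration-response of APOA5 expression in HepaRG: eight half-log doses to 100 uM, 48 h, qRT-PCR normalized to ACTB/GAPDH/POLR2A, bidirectional fitting with 0.5% DMSO as baseline.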

Read-out in test [8]: Apoptosis regulator Bcl-2 (Homo sapiens) (UniProt P10415)
Kind of test: LTEA_HepaRG_BCL2: Life Technologies and Expression Analysis (LTEA) Assay for Bcl-2 gene using HepaRG (AID 2283475). The method in brief:
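Differentiated human HepaRG cells in serum-free induction medium exposed 48 h, in duplicate, to 8-point half-log series from 100 uM in 0.5% DMSO. BCL2 mRNA by qRT-PCR (TaqMan/Fluidigm), normalized to ACTB, GAPDH, POLR2A; bidirectional fit against DMSO.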

Read-out in test [9]: Bcl-2 (BID) gene, BID (gene 637)
Kind of test: LTEA_HepaRG_BID: Life Technologies and Expression Analysis (LTEA) Assay for Bcl-2 (BID) gene using HepaRG (AID 2283476). An outline of the steps: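 Gene expression by qRT-PCR in HepaRG cells after 48 h exposure, duplicate wells, eight half-log concentrations topping at 100 uM in 0.5% DMSO. Normalized to ACTB, GAPDH, POLR2A; bidirectional fitting relative to DMSO.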

Read-out in test [10]: Caspase-3 (Homo sapiens) (UniProt P42574)
As to the kind of experiment: LTEA_HepaRG_CASP3: Life Technologies and Expression Analysis (LTEA) Assay for cysteine-aspartic acid protease (CASP3) using HepaRG (AID 2283477). An outline of the steps: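 Transcript-level assay: CASP3 mRNA in human HepaRG after 48 h treatment, eight half-log concentrations from 100 uM in 0.5% DMSO, quantified by qRT-PCR.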

Read-out in test [11]: Cytochrome P450 (CYP24A1), CYP24A1 (gene 1591)
As to the kind of experiment: LTEA_HepaRG_CYP24A1: Life Technologies and Expression Analysis (LTEA) Assay for Cytochrome P450 (CYP24A1) using HepaRG (AID 2283478). An outline of the steps:
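Gene expression of CYP24A1 by TaqMan qRT-PCR in HepaRG after 48 h treatment, highest concentration 100 uM; activity fitted in both directions relative to DMSO vehicle.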

Read-out in test [12]: Cytochrome P450 (CYP1A2), CYP1A2 (gene 1544)
Kind of test: LTEA_HepaRG_CYP1A2: Life Technologies and Expression Analysis (LTEA) Assay for Cytochrome P450 (CYP1A2) using HepaRG (AID 2283479). The method in brief: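 In duplicate wells, HepaRG cultures maintained in 0.5% DMSO were treated 48 h across an 8-point, half-log series topping at 100 uM; phenobarbital (1 mM) served as induction control. Expression was read by qRT-PCR.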

Read-out in test [13]: cysteine-aspartic acid protease (CASP8), CASP8 (gene 841)
As to the kind of experiment: LTEA_HepaRG_CASP8: Life Technologies and Expression Analysis (LTEA) Assay for cysteine-aspartic acid protease (CASP8) using HepaRG (AID 2283480). An outline of the steps:
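HepaRG, 48 h exposure, duplicate wells; 8 conc, half-log from 100 uM, 0.5% DMSO. Serum-free induction medium. CASP8 mRNA by TaqMan qRT-PCR, norm. ACTB/GAPDH/POLR2A; gain/loss fitted vs DMSO.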

Read-out in test [14]: Cytochrome P450 (CYP2B6), CYP2B6 (gene 1555)
Kind of test: LTEA_HepaRG_CYP2B6: Life Technologies and Expression Analysis (LTEA) Assay for Cytochrome P450 (CYP2B6) using HepaRG (AID 2283481). An outline of the steps:
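Human HepaRG, 48 h dosing, 0.5% DMSO vehicle, top dose 100 uM. CYP2B6 transcript by qRT-PCR, housekeeping-normalized, bidirectional curve fit.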

Read-out in test [15]: Cytochrome P450 2C19 (Homo sapiens) (UniProt P33261)
Kind of test: LTEA_HepaRG_CYP2C19: Life Technologies and Expression Analysis (LTEA) Assay for CYP2C19 using HepaRG (AID 2283482). The method in brief: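 Endpoint: CYP2C19 mRNA change, bidirectional fit vs 0.5% DMSO. Cells: HepaRG, 48 h exposure, eight-point series topping at 100 uM. Quantitation: qRT-PCR normalized to ACTB, GAPDH, POLR2A.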

Read-out in test [16]: CYP2C8 (gene 1558)
As to the kind of experiment: LTEA_HepaRG_CYP2C8: Life Technologies and Expression Analysis (LTEA) Assay for CYP2C8 using HepaRG (AID 2283483). An outline of the steps:
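CYP2C8 mRNA induction or loss, by qRT-PCR normalized to ACTB/GAPDH/POLR2A, is read in HepaRG cells after 48 h treatment. Concentrations run from 100 uM down in half-log dilutions, with 0.5% DMSO as vehicle and baseline.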

Read-out in test [17]: CYP2C9 (gene 1559)
Kind of test: LTEA_HepaRG_CYP2C9: Life Technologies and Expression Analysis (LTEA) Assay for CYP2C9 using HepaRG (AID 2283484). The method in brief:
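Cells plated 48 h, switched to serum-free induction medium, then treated in duplicate for 48 h at eight concentrations (max 100 uM, 0.5% DMSO). RNA then analysed by qRT-PCR for CYP2C9; curves fitted in both directions relative to DMSO.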

Read-out in test [18]: CYP2E1 (gene 1571)
Kind of test: LTEA_HepaRG_CYP2E1: Life Technologies and Expression Analysis (LTEA) Assay for CYP2E1 using HepaRG (AID 2283485). The method in brief: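 HepaRG cells, plated 48 h, then exposed 48 h in serum-free induction medium to eight half-log concentrations from 100 uM in 0.5% DMSO, duplicate. CYP2E1 mRNA by qRT-PCR, normalized to ACTB/GAPDH/POLR2A; bidirectional fit versus DMSO.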

Read-out in test [19]: CYP4A11 (gene 1579)
Kind of test: LTEA_HepaRG_CYP4A11: Life Technologies and Expression Analysis (LTEA) Assay for CYP4A11 using HepaRG (AID 2283486). An outline of the steps:
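Human hepatic HepaRG cultures receive duplicate 48 h exposures across a concentration-response series topping at 100 uM. Expression changes in CYP4A11 are measured by qRT-PCR relative to DMSO controls.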

Read-out in test [20]: Cytochrome P450 3A4 (Homo sapiens) (UniProt P08684)
Kind of test: LTEA_HepaRG_CYP3A4: Life Technologies and Expression Analysis (LTEA) Assay for CYP3A4 using HepaRG (AID 2283487). An outline of the steps:
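HepaRG, 48 h exposure, 8-pt CRC from 100 uM (half-log), 0.5% DMSO, duplicates; serum-free induction medium. Readout: CYP3A4 mRNA, qRT-PCR, ACTB/GAPDH/POLR2A normalization. Bidirectional fit vs DMSO.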

Chain of Cytochrome P450 2C19 (Homo sapiens) (P33261 whole entry, looked up): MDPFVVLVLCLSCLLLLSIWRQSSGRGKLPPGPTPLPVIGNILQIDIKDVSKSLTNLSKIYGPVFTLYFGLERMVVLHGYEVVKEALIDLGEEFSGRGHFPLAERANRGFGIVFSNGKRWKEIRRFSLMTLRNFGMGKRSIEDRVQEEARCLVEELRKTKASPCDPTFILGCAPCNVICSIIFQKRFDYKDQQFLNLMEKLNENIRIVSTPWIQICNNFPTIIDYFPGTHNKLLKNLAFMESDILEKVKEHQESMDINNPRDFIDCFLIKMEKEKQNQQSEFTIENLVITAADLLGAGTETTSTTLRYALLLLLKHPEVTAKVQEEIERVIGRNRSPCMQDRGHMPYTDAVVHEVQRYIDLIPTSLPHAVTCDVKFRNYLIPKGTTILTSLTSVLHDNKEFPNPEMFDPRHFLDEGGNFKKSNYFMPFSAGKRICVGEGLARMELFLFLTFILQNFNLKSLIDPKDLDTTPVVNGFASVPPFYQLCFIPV
Chain of Apoptosis regulator Bcl-2 (Homo sapiens) (P10415 whole entry, looked up): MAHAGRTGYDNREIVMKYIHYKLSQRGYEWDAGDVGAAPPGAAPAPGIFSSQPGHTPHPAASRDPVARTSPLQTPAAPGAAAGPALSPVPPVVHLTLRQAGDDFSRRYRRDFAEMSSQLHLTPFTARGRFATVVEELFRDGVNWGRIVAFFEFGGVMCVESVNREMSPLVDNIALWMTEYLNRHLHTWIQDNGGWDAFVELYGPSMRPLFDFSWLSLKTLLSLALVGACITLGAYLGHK
Chain of Caspase-3 (Homo sapiens) (P42574 whole entry, looked up): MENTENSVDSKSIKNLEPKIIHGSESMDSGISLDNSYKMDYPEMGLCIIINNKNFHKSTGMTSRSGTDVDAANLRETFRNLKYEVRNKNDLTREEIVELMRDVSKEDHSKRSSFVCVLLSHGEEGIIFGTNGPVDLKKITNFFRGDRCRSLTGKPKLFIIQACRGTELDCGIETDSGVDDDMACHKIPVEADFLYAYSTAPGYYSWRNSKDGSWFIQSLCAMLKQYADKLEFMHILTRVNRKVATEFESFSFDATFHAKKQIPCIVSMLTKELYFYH
Chain of Cytochrome P450 3A4 (Homo sapiens) (P08684 whole entry, looked up): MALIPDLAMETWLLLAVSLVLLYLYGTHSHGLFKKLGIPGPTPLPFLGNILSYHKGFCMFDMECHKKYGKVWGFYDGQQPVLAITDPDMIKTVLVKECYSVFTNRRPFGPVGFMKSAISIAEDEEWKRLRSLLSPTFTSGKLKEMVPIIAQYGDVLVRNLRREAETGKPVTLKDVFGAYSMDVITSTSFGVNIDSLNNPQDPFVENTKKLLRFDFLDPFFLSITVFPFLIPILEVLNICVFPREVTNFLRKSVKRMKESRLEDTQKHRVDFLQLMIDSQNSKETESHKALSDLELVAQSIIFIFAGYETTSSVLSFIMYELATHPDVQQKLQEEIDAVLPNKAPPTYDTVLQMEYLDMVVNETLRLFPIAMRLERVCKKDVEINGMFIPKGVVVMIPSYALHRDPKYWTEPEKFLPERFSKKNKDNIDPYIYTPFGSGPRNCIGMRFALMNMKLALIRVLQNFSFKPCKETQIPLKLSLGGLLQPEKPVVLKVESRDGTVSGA

What is called AC50 is the concentration giving half of the maximal activity seen. Take `Cc1ccccc1CO[C@@H]1C[C@@]2(C(C)C)CC[C@]1(C)O2`: the outcome in test [1], in test [2], in [3], in test [4], in [5] and in [6] was inactive. The result in test [7], in [8], in test [9], in test [10], in [11] and in [13] was inactive. The result in [17] and in test [19] was inactive. In addition, the concentration at half-maximal activity (AC50) is 76.3 µM (active) in test [12]; 15.9 µM (active) in [14]; 32.5 µM (active) in test [15]; 50 µM (active) in test [16]; 50 µM (active) in test [18]; 23.1 µM (active) in test [20].

As to `O=NN(c1ccccc1)c1ccccc1`, the AC50 in test [1] was 82.7 µM (active); in [4], 11.8 µM (active); in test [6], 50 µM (active); in [7] it was 76.1 µM (active); in test [12] it was 50 µM (active); in [14], 10.6 µM (active). Also, the AC50 in test [15] was 7.3 µM (active); in test [17], 0.273 µM (active); in test [19], 50 µM (active). For the same compound, the outcome in [2], in test [3], in [5], in [8], in [10] and in [11] was inactive. The compound was called inactive in test [13], in [16], in [18] and in test [20].

Take `c1cc2ccc3cccc4ccc(c1)c2c34`: the result in test [1], in [2], in test [3], in [4], in [5] and in test [6] was inactive. Moreover, the call in [7], in test [8], in [10], in test [11], in test [13] and in test [17] was inactive. In test [19], the result was inactive. The AC50 was 50 µM (active) in test [12]; 6.95 µM (active) in test [14]; 4.34 µM (active) in test [15]; 4.67 µM (active) in [16]; 29.6 µM (active) in [18].

As to `CO/C=C(/C(=O)OC)c1ccccc1COc1cccc(C(F)(F)F)n1`, the AC50 in test [1] is 5.39 µM (active); in test [3], 9.44 µM (active); in test [5], 4.93 µM (active); in test [6], 6.53 µM (active); in test [7] it was 9.59 µM (active); in [8], 9.33 µM (active). The half-maximal activity concentration (AC50) in test [12] is 7.53 µM (active); in test [14], 7.13 µM (active); in [15] it was 8.79 µM (active); in test [16], 8.74 µM (active); in test [17], 8.81 µM (active); in [18], 3.61 µM (active). Also, the half-maximal activity concentration (AC50) in test [19] is 3.9 µM (active); in [20], 8.05 µM (active). The call in [2], in test [4], in [9], in test [10], in [11] and in test [13] was inactive.

As for `CC#Cc1cc(C)nc(Nc2ccccc2)n1`, the AC50 in test [1] was 50 µM (active); in test [5], 26.4 µM (active); in test [6], 13 µM (active); in test [12], 7.61 µM (active); in [14] it was 10.3 µM (active); in test [15], 24.9 µM (active). The AC50 in test [16] was 48 µM (active); in test [17], 19.8 µM (active); in test [18], 13.6 µM (active); in [19], 1.1 µM (active); in test [20] it was 28.2 µM (active). Also, the compound was classed as inactive in test [2], in test [3], in test [4], in test [7], in [8] and in test [9]. Also, the compound was classed as inactive in [10], in [11] and in test [13].

For the compound `CN(C)CCO`, the result in test [1], in test [2], in test [3], in [4], in test [5] and in test [6] was inactive. Besides, the compound was classed as inactive in test [7], in test [8], in [10], in test [11], in [12] and in test [13]. Further, the call in test [14], in [15], in [16], in test [17], in test [18] and in test [19] was inactive. Also, the outcome in [20] was inactive.

The values above are taken from PubChem BioAssay (EPA / NIEHS).
